Screening data: PubChem BioAssay, National Center for Advancing Translational Sciences (NCATS)
DT40 TDP1 CPT = growth inhibition of DT40 Tdp1-/-;hTDP1 cells with camptothecin (screen for TDP1 inhibitors); Potency, µM (top dose mostly 46.2 µM), most hits filed as inhibitors; hit rate 12% among 420,000; chicken DT40 Tdp1-/-;hTDP1 cells + 20 nM CPT, ATP luminescence, 48 h; further: nearly all actives have a fitted effect of over 55% in size
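Cell growth measured by CellTiter-Glo luminescence after a minimum 48 h, 37 C compound exposure with 20 nM CPT in Tdp1-knockout DT40 cells stably expressing hTDP1, seeded 400/well; qHTS titration format.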
IL-1B inflam inh = inflammasome signaling inhibition, IL-1 beta readout. THP-1 LPS/ATP IL-1B secretion, AlphaLISA, 16 h; hits give low values. hit rate 4.7% among 360,000. activity change, % at 57.5 µM; in the data active means activity change below about -50%; inconclusive means mostly about -30% to -49%
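THP-1 cells pretreated 1 hr with compounds (up to 57.5 uM final), then stimulated with LPS (250 ng/mL final) plus ATP (1.25 mM final); secreted IL-1B measured by AlphaLISA after 16 hr, decreased signal indicating inhibition.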
HT1080 IDH1KD tx = HT-1080 IDH1 knockdown cell toxicity (counter line). HT-1080 IDH1 knockdown viability, ATP luminescence, 48 h. Potency, µM (titrated, usually from 46.1 µM), hits mostly cytotoxic. hit rate 2% among 360,000
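Luminescent ATP read-out (CellTiter-Glo, 10 min at room temperature) after 48 h compound exposure at 37 °C gave viability of IDH1-knockdown HT-1080 cells. Activity was normalised to DMSO and cell-free wells, then fitted as concentration-response curves.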
TDP1 cell noCPT = qHTS for Inhibitors of human tyrosyl-DNA phosphodiesterase 1 (TDP1): qHTS in cells in absence of CPT | hit rate 15% among 420,000 | DT40 Tdp1-/- hTDP1 cells, no CPT, ATP luminescence, 48 h | Potency, µM (series often up to 46.2 µM), usual class: inhibitors; further: nearly all actives have a fitted effect of over 55% in size
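Seeded 400 DT40-hTDP1 cells/well (vehicle DMSO, no 20 nM CPT); pinned compounds; ≥48 hr at 37 °C; CellTiter-Glo luminescence as viability measure.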
HT1080-NT tox = kills 2HG-producing HT-1080-NT fibrosarcoma cells; HT-1080-NT fibrosarcoma viability, CellTiter-Glo ATP luminescence, 48 h; Potency, µM (top dose mostly 46.1 µM), most hits filed as cytotoxic; hit rate 1.6% among 360,000;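 further: NT is the 2HG producing partner of a matched IDH1 knockdown line; nearly all actives have a fitted effect of over 55% in size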
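Fibrosarcoma NT cells, 750 per well in 5% FBS RPMI, were exposed to compound for 48 hours. Viability: CellTiter-Glo luminescence.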
ELG1 repair inh = ELG1-dependent DNA repair inhibition; Potency, µM (top dose mostly 46.1 µM), most hits filed as inhibitors; HEK293T ELG1-luciferase reporter, luminescence, 16 h; DNA damage induced by 5-fluorouridine; hit rate 2.3% among 330,000; AID 504467; further: nearly all actives have a fitted effect of over 55% in size
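In this reporter screen, reduction of luminescence relative to DMSO vehicle indicated activity. Compounds and 5-fluorouridine were added together to 2,000 cells per well, incubated for 16 hr at 37 °C, then developed with ONE-Glo.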
Of the large screens only hits and unclear results are named; the others gave an inactive call. Most compounds without a hit are left out; they make up all but 19% or so of the library. Unless noted, the call rests on the fitted dose curve; in most records, active means well fitted curve in the direction sought with a large enough effect; inconclusive means small, poorly fitted or top-dose-only effect, or another doubt; inactive means no such curve, though single readings can be large; an effect the other way counts as inactive or inconclusive.

Cc1ccccc1NC(=S)N1CCN(c2ccccc2Cl)CC1	DT40 TDP1 CPT 15µM, TDP1 cell noCPT 12µM
COc1ccc(NC(=O)N(C)C[C@H]2Oc3ccc(NC(=O)Cn4cnnn4)cc3C(=O)N([C@H](C)CO)C[C@@H]2C)cc1	none
CC(=O)n1cc(N(C(=O)CCl)c2ccccc2)c2ccccc21	DT40 TDP1 CPT 0.65µM, IL-1B inflam inh -92, HT1080 IDH1KD tx 2.6µM, TDP1 cell noCPT 0.58µM, HT1080-NT tox 2.6µM, ELG1 repair inh inconclusive
CCCCC[C@@H]1C=C(C(=O)O)[C@H](c2ccc3c(c2)OCO3)N1S(=O)(=O)c1ccc(C)cc1	none
COc1cc(/C=C/C(=O)c2c(O)cc(C)oc2=O)cc(OC)c1O	DT40 TDP1 CPT inconclusive, IL-1B inflam inh -55, HT1080 IDH1KD tx inconclusive, TDP1 cell noCPT inconclusive, HT1080-NT tox inconclusive, ELG1 repair inh inconclusive
C=CCn1c(SCC(=O)NNC(=S)Nc2ccccc2)nnc1-c1ccccc1	none (no result: IL-1B inflam inh)
O=c1oc(C2(O)CCCCC2)cc2ccccc12	none
CCN(Cc1ccccc1)Cc1c(O)ccc2oc(C)c(C(=O)Nc3ccccc3C)c12	DT40 TDP1 CPT 13µM, TDP1 cell noCPT 13µM (no result: IL-1B inflam inh, HT1080 IDH1KD tx, HT1080-NT tox, ELG1 repair inh)
Cc1ccc(NC(=O)C(=O)NCC2CCCN2S(=O)(=O)c2cccs2)cc1 (stereo unspecified)	DT40 TDP1 CPT inconclusive, TDP1 cell noCPT inconclusive
FC(F)(F)c1cc(CN2CCC3(CCNCC3)CC2)cc(C(F)(F)F)c1	DT40 TDP1 CPT 6.5µM, TDP1 cell noCPT 4.6µM (no result: IL-1B inflam inh, HT1080 IDH1KD tx, HT1080-NT tox, ELG1 repair inh)
CSc1sc(C(=O)NCC2CC2)cc1S(=O)(=O)C(C)C	TDP1 cell noCPT inconclusive
CCOC(=O)C1(Cc2ccccc2C)CCCN(C(=O)c2cc(CC)nn2C)C1 (stereo unspecified)	DT40 TDP1 CPT inconclusive, TDP1 cell noCPT inconclusive
[O-]/C(=C(\C(=S)Nc1cccc2ccccc12)[n+]1ccccc1)c1ccc(Cl)s1	DT40 TDP1 CPT inconclusive, TDP1 cell noCPT 18µM
Cc1ccccc1N1CCN(C2CCCN(C(=O)CCn3cnnn3)C2)CC1 (stereo unspecified)	none
CC(C)N(C(=O)COC(=O)c1ccccc1C(=O)c1ccc(Cl)c([N+](=O)[O-])c1)C(C)C	DT40 TDP1 CPT inconclusive, IL-1B inflam inh -102, HT1080 IDH1KD tx 21µM, TDP1 cell noCPT inconclusive, HT1080-NT tox 18µM, ELG1 repair inh inconclusive
Cc1ccc(CNC(=O)c2oc3ccc(S(=O)(=O)N4CCC(C)CC4)cc3c2C)cc1	DT40 TDP1 CPT inconclusive, TDP1 cell noCPT 16µM (no result: IL-1B inflam inh, HT1080 IDH1KD tx, HT1080-NT tox, ELG1 repair inh)
CCOc1ccc(OCCC(=O)N(CCC2=CCCCC2)c2c(N)n(Cc3ccccc3)c(=O)[nH]c2=O)cc1	DT40 TDP1 CPT 16.4µM, TDP1 cell noCPT inconclusive
COCCNc1nnnc2c1sc1nc(N3CCOCC3)c3c(c12)CC(C)(C)OC3	TDP1 cell noCPT inconclusive, ELG1 repair inh 4.1µM
COCCOC(=O)c1c(NC(=O)CN2CCc3ccccc32)sc(C(N)=O)c1C	DT40 TDP1 CPT inconclusive, ELG1 repair inh inconclusive
COc1cccc(CN2CC(C(=O)NCCc3ccccc3C(F)(F)F)CCC2=O)c1 (stereo unspecified)	none
CCc1sc(C(=O)Nc2nc(-c3ccccn3)cs2)cc1C	DT40 TDP1 CPT 2.9µM, HT1080 IDH1KD tx inconclusive, TDP1 cell noCPT 4.1µM
COc1ccccc1N1CCN(C(=O)CSc2nc(-c3ccco3)cc(C(F)(F)F)n2)CC1	DT40 TDP1 CPT inconclusive, TDP1 cell noCPT 23.1µM, ELG1 repair inh inconclusive
COc1cc(/C=C2/C(=O)NN(c3cccc(C)c3)C2=O)ccc1OC(=O)c1ccco1	DT40 TDP1 CPT inconclusive, IL-1B inflam inh -69, HT1080 IDH1KD tx inconclusive, TDP1 cell noCPT inconclusive, HT1080-NT tox inconclusive, ELG1 repair inh inconclusive
C/C(=N/O)c1ccc(Oc2cnccn2)cc1	none
Fc1cccc(-c2nc(-c3ccncc3)no2)c1	none (no result: IL-1B inflam inh, HT1080 IDH1KD tx, HT1080-NT tox, ELG1 repair inh)
O=C(Nc1ccc2nc(N3CCOCC3)sc2c1)c1cc2ccccc2o1	DT40 TDP1 CPT 23µM, TDP1 cell noCPT inconclusive (no result: ELG1 repair inh)
Cc1ccc2[nH]c(=O)c(CN(Cc3ccco3)C(=O)c3ccncc3)cc2c1	DT40 TDP1 CPT 10µM, HT1080 IDH1KD tx inconclusive, TDP1 cell noCPT 10µM, HT1080-NT tox inconclusive, ELG1 repair inh inconclusive
COc1cc2c3c(c1)C(C)=CC(C)(C)N3C(=O)C2=O	DT40 TDP1 CPT 0.73µM, HT1080 IDH1KD tx 3.3µM, TDP1 cell noCPT 0.82µM, HT1080-NT tox 10µM
COc1ccc(-c2nc(N)ncc2-c2ccccc2)c(O)c1	DT40 TDP1 CPT inconclusive, TDP1 cell noCPT inconclusive
CCOC(=O)c1c(C)[nH]c(C)c1S(=O)(=O)NCC(=O)Nc1ccc(CC)cc1	none (no result: IL-1B inflam inh, HT1080 IDH1KD tx, HT1080-NT tox, ELG1 repair inh)
O=C(Cn1cc(S(=O)(=O)Cc2cccc(Cl)c2)c2ccccc21)NCCc1ccccc1	none (no result: IL-1B inflam inh, HT1080 IDH1KD tx, HT1080-NT tox, ELG1 repair inh)
O=C(COC(=O)CNS(=O)(=O)/C=C/c1ccccc1)Nc1cccc2ccccc12	none
COc1ccc(CC(=O)N(CCC2=CCCCC2)c2c(N)n(Cc3ccccc3)c(=O)[nH]c2=O)cc1	DT40 TDP1 CPT inconclusive, TDP1 cell noCPT inconclusive (no result: ELG1 repair inh)
CC(NC(=O)c1cccs1)C(c1cccs1)N1CCN(c2ccccc2)CC1 (stereo unspecified)	ELG1 repair inh inconclusive
OC(CN1C2=NCCCN2c2ccccc21)c1ccc2c(c1)OCO2 (stereo unspecified)	none
C=CCNC1=C(Cl)C(=O)c2ccccc2C1=O	DT40 TDP1 CPT 14.6µM, TDP1 cell noCPT 16.4µM
Cc1onc(-c2ccccc2Cl)c1C(=O)N(C)C1CCCCC1	DT40 TDP1 CPT 4.61µM, TDP1 cell noCPT 3.66µM, ELG1 repair inh inconclusive
COc1cc(-c2cc3nc(NCCc4ccncc4)ccn3n2)cc(OC)c1OC	DT40 TDP1 CPT 18µM, IL-1B inflam inh -58, TDP1 cell noCPT 18µM (no result: ELG1 repair inh)
COc1ccc(-c2cc([C@H]3[C@H]4C=CC[C@@H](C)[C@@H]4C(=O)N3Cc3ccccc3)ccc2F)cc1OC	DT40 TDP1 CPT 23.1µM, TDP1 cell noCPT 13µM
O=C(Cc1n[nH]c(=O)[nH]c1=O)N/N=C/c1c(O)ccc2ccccc12	ELG1 repair inh inconclusive
CC(CCc1ccccc1)NC(=O)CCNS(=O)(=O)c1ccccc1 (stereo unspecified)	none
O=C(CN1C(=O)CCC1=O)Nc1nc(-c2nc3ccccc3s2)cs1	IL-1B inflam inh -57.2, ELG1 repair inh inconclusive
CCOC(=O)CNC(=O)N1CCc2ccc(NC(=O)c3ccccc3Cl)cc2C1	DT40 TDP1 CPT 18µM, TDP1 cell noCPT 8.2µM
